According to PubChem BioAssay AID932 (The Scripps Research Institute Molecular Screening Center, 2007):
Out of some 200,000 compounds screened, about 5,100 (2.5%) were called active.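 Rule for the calls: active = activation above the screen-wide mean activation plus 3 SD (cut at about 130% in these data); inactive = the rest.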 The list comes from a sample in which actives are over-represented; it also holds similar structures and randomly drawn compounds.

Experiment: potentiators of IFN-gamma driven STAT1 reporter – cell-based, HTS, luciferase reporter, primary screen (AID 932);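 note: raw ratio to IFN-gamma control signal so 100% means no change and 0% no light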
Details: NIH 3T3 STAT1-luciferase reporter, luminescence, at 5.5 µM, stronger effect = higher value, 100% = IFN-gamma alone, no compound

Activation (% of control), inactive:
CCOc1cc(/C=C(/C#N)c2ccc(Cl)cc2)cc(Cl)c1OCC(=O)O 56.1%
Cc1c(Cl)cnc(NC(=O)COC(=O)c2ccc(S(=O)(=O)NCc3ccco3)cc2)c1Cl 101%
COc1ccc(C(=O)NCc2nnc(SCCOc3ccccc3)n2C)cc1 102%
COc1ccc(-c2cn(-c3ccc(OC)cc3)c(=S)[nH]2)cc1 110%
Cc1cccc(-n2ncc3c(N4CCc5ccccc54)ncnc32)c1 113%
CCN(CC(=O)NCc1cccs1)S(=O)(=O)c1ccc(NC(C)=O)cc1 104%
Cn1c(CNC(=O)c2ccccc2F)nnc1SCc1ccc(F)cc1 103%
CN(C)CCCCCN(C)Cc1cc2ccccc2o1 91.6%
CC1=CC2=NC(=O)CC(C)(C(=O)N(CC(=O)NC(C)(C)C)Cc3ccccc3)N2C=C1 (configuration not stated) 106%
Cc1ccnc(N2CCCC(C(=O)Nc3cc(F)ccc3C)C2)n1 (configuration not stated) 104%
CC(=O)NCC(=O)N1CCCC(C(=O)c2ccc3c4c(cccc24)CC3)C1 (configuration not stated) 99.2%
CCCCc1ccc(NC(=S)NCCCN2CCOCC2)cc1 96.5%
O=C(NC(CC(=O)N1CCN(c2ccccc2)CC1)c1ccccc1)c1ccccc1Cl (configuration not stated) 95%
COc1cccc2sc(Nc3nc(C)c(C(C)=O)s3)nc12 112%
CCOC(=O)c1cccc(NC(=O)CCOc2ccccc2)c1 97.3%
CCOC(=O)c1c(NC(=S)NC(=O)/C=C/c2cccs2)sc(C)c1C 105%
Cc1nc2ccc(NC(=O)C(F)(F)F)cc2o1 95.8%
Cc1ccc(S(=O)(=O)N2CCOCC2)cc1C(=O)NC(=S)N(Cc1ccccc1)C(C)C 102%
O=C(CSc1cccc[n+]1[O-])NCCCc1ccccc1 91.9%
Cc1nnc(SCC2=C(C(=O)O)N3C(=O)C(NC(=O)Cn4nc(C)c(Cl)c4C)C3SC2)s1 (configuration not stated) 99.2%
O=C(O)CCCCCNc1ncnc2ccc(Br)cc12 104%
Cn1c(=O)c2c(ncn2CC(=O)N/N=C/c2cn[nH]c2-c2ccc(F)cc2)n(C)c1=O 109%
CCn1c(CNS(=O)(=O)c2ccc(Cl)cc2)n[nH]c1=S 94.3%
COc1cccc(OCC(=O)NNC(=O)c2cnccn2)c1 98.7%
O=C(NCCC1=CCCCC1)c1ccc(Cl)c([N+](=O)[O-])c1 110%
Cc1ccc(NC(=S)NC(=O)c2ccc(-c3ccccc3)cc2)c(C)c1 92%
CC1=C(C(=O)N(C)C)C(c2ccccc2OC(F)F)NC(=O)N1 (configuration not stated) 104%
COc1cc(C(=O)N2C(=O)c3cccc(N)c3C2=O)cc(OC)c1OC 104%
Cc1ccc(C(=O)Nc2cccc3ncccc23)cc1[N+](=O)[O-] 106%
Cc1nccc(-c2ccc(-n3c(C)ccc3C)cc2)n1 101%
Fc1ccc2c(c1)C(c1cccnc1)=NNC(c1cccs1)=N2 103%
Cc1cc(C)n2nc(C(=O)N3CCN(Cc4ccc5c(c4)OCO5)CC3)nc2n1 108%
COc1ccc(-c2nn3c(-c4ccccc4)nnc3s2)cc1OC 114%
Cn1cccc1/C=C1\SC(=O)N(CC(=O)Nc2ccc(F)cc2)C1=O 100%
COc1ccc(CCNC(=O)c2ccco2)cc1 109%
Cc1cc(/C=C2/C(=N)N3C(=NC2=O)SN=C3S(C)(=O)=O)c(C)n1-c1ccccc1 107%
Cc1[nH][nH]c(=O)c1C(c1ccc2c(c1)OCO2)c1c(C)[nH][nH]c1=O 101%
O=c1cc(CO)oc(C(Nc2cccc(C(F)(F)F)c2)c2ccccn2)c1O (configuration not stated) 99.4%
CCOC(=O)c1ccc[n+](CC(=O)Nc2ccccc2OC(F)F)c1 98.5%
NC(=O)c1ccccc1N=Cc1ccc2ccccc2c1 124%
O=C(CCn1c(SCC(=O)c2ccccc2)nc2ccccc2c1=O)NCc1ccc(F)cc1 94.6%
CCNC(=O)N1c2ccccc2Sc2ccccc21 98%
O=C(O)Cc1sc(-c2ccc(C(=O)O)cc2)nc1-c1ccccc1 93.7%
O=C(COC(=O)c1ccccn1)Nc1cccc2ccccc12 103%
Cc1nonc1NC(=O)CSc1nc2ccccc2cc1C#N 117%
COc1ccc(OC)c(/C=C/C(=O)OCC(=O)Nc2ccc3c(c2)OCCO3)c1 98.4%
COc1ccc(Nc2nc(Cl)nc(NCc3ccco3)n2)cc1 104%
CCS(=O)(=O)n1nc(-c2ccc(OC)cc2)nc1SC 112%
CCOc1ccc(C(C)=O)cc1CSc1nnc(-c2ccncc2)n1CCOC 99.7%
N#Cc1ccc(OCc2nnc(-c3ccc([N+](=O)[O-])cc3)o2)cc1 99.1%
Cc1ccc(C(=O)OCc2nc(N)nc(Nc3ccccc3C)n2)cc1 96.8%
CC1(C)CC(N(Cc2ccccc2)C(=O)Cc2ccccc2)CCO1 (configuration not stated) 89.7%
OC(c1nnc(-c2ccccc2)o1)c1cccs1 (configuration not stated) 117%
Cc1cc(C)c(C#N)c(N2CCC(C(N)=O)CC2)n1 98.4%
COc1ccc2nc(Nc3nc4cc5c(cc4s3)OCCO5)sc2c1 114%
CC1CCC(NC(=O)C2c3ccccc3C(=O)N2Cc2ccc3c(c2)OCO3)CC1 (configuration not stated) 89.6%
CN(C)c1ccc2c(=O)[nH][nH]c(=O)c2c1 103%
COc1cccc(C(=O)Nc2cccnc2)c1OC 96.6%
COc1ccc(C(=O)NC2CCN(C(=S)NCCc3ccccc3)CC2)cc1 91.9%
O=C(NCCc1ccccc1)c1ccc(OCCOc2ccccc2)cc1 109%
O=C(Cn1c(-c2ccccn2)nc2ccccc21)NCCN1CCOCC1 101%
O=c1c(Cl)c(NC2CC2)cnn1-c1ccccc1 108%
CN(Cc1nc2ccc(F)cc2[nH]1)Cc1nc(CC2CC2)no1 107%
Cc1ccc(C2NC(C(=O)O)CS2)cc1 (configuration not stated) 106%
N#Cc1c(NC(=O)CCCl)sc2c1CCCCC2 101%
O=C(CCN1CCCCC1)N=Nc1c(O)[nH]c2ccccc12 93.5%
Cc1cc(NC(=O)Nc2ccccc2[N+](=O)[O-])no1 114%
Cc1c(Cl)cccc1NC(=S)N(Cc1ccccc1)Cc1cccnc1 94.9%
O=S(=O)(NCCc1ccc(F)cc1)c1cccc2cccnc12 102%
COc1ccc(/C=N/NC(=O)c2cccc(C(F)(F)F)c2)cc1 105%
CCOC(=O)c1c(CN(C)C)n(-c2ccccc2)c2cc(Br)c(O)cc12 101%
CCNC(=O)NNC(=O)C1CC(c2cccs2)=NO1 (configuration not stated) 100%
CC(C)C(=O)Nc1ccc(C(=O)NNC(=O)c2cccs2)cc1 102%
C=CCNC(=O)COC(=O)c1ccccc1C(=O)N(C)C1CCCCC1 95.6%
CC[N+]1(CC)CC2=Cc3ccccc3CC2C1 (configuration not stated) 106%
Cc1cccc(NC(=O)Nc2cccc(Oc3c(F)c(F)c(F)c(F)c3F)c2)c1 101%
Cc1ccc(OCc2nnc(SC3CCc4ccccc4C3=O)n2C)cc1 (configuration not stated) 105%
CC(=O)Nc1ccc(S(=O)(=O)Nc2nc(-c3ccc(C(C)(C)C)cc3)cs2)cc1 99%
Cc1ccc(NC(=O)CNCc2ccccn2)cc1S(=O)(=O)N(C)C 97.7%
O=C(NCc1cccs1)c1cc(-c2ccccn2)nc2ccc(Br)cc12 106%
Cc1ccc(OCC(=O)Nn2cnc3ccccc32)cc1 104%
Cc1ccc(NC(=O)CN(C)CC(=O)Nc2cccc(F)c2)cc1[N+](=O)[O-] 67.3%
COc1cccc(-n2c(=O)c3c(C)c(C(=O)N(C)C)sc3n(CC(=O)NCCc3ccc(OC)c(OC)c3)c2=O)c1 97.9%

Activation (% of control), active:
c1ccc(Nc2nc(-c3ccncc3)cs2)nc1 193%
Cc1ccc(NC(=S)Nc2ncccc2C)c(C)c1 134%
O=C(Nc1ccc2c(c1)OCCO2)C1CCCN(c2ncccn2)C1 (configuration not stated) 143%
O=C(Nc1ccc(-c2nnc(-c3ccccc3)o2)cc1)C1CCCO1 (configuration not stated) 168%
CCOC(=O)/C(C#N)=C/c1ccc(N2CCCCC2)cc1 155%
N/C(=N\OC(=O)c1ccc2c(c1)OCO2)c1ccc(Br)cc1 144%
COC(=O)Nc1nc2ccc(Sc3ccccc3)cc2[nH]1 135%
Cc1nn2c3cc(N4CCOCC4)ccc3nc2c2ccccc12 134%
COC(=O)c1ccc(NCC(=O)c2ccccc2)cc1 133%
Fc1ccc2nc(N3CCCCC3)sc2c1 147%
CCOC(=O)CNC(=O)c1nn(-c2cccc(OC)c2)c(=O)c2ccccc12 130%
CCOc1ccc2nc(C(=O)N3CCCC(C)C3)sc2c1 (configuration not stated) 153%
O=C(CSCc1ccccc1)N1CCc2ccccc21 138%
Cc1cccc(-n2c(O)c(C=Nc3ccccc3N)c(=O)[nH]c2=O)c1 156%
COc1ccc(-n2ncc3c(N4CCc5ccccc54)ncnc32)cc1 137%
Cc1ccc(N/N=C2\COC(C)(C)CC2=O)cc1 142%
COc1ccc(NC(=S)N2N=CCC2c2ccccc2)cc1 (configuration not stated) 135%
COc1ccc(NC(=O)/C(Cl)=C(/Cl)S(=O)Cc2ccc(C)cc2)cn1 (configuration not stated) 222%
Nc1nc(-c2sc3nc4c(cc3c2N)CCCC4)nc(N2CCOCC2)n1 153%
